Screening results (PubChem BioAssay)
PLCb3 inh – blocks human PLC-beta3 enzyme activity | Q01970 | Purified PLC-beta3, fluorogenic substrate, fluorescence | inhibition, % at 12.2 µM | actives 0.18% (n = 370,000); in the data active = inhibition above about 11%;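 note: 0% = median of compound wells on plate and 100% = full blocker control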
ADAM10 inh – ADAM10 inhibition, QFRET primary screen; inhibition, % at 7 µM; actives 0.62% (n = 370,000); O14672; recombinant ADAM10, EDANS/DABCYL FRET peptide cleavage, 3 h;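 active = inhibition above a per-campaign cutoff equal to the mean of compounds falling between control-based bounds plus 3 SD, cut at about 20% in these data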;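 note: 0% = DMSO wells while the 100% control is not disclosed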
ADAM17 inh – inhibitors of human ADAM17; P78536; recombinant ADAM17, EDANS/DABCYL FRET peptide cleavage; inhibition, % at 6.95 µM; actives 0.83% (n = 370,000);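 active = inhibition above the mean of compounds lying between control limits plus 3 SD, set per campaign, cut at about 8.5% in these data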;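 note: 0% = DMSO-only wells as the low control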
KLK7 zymogen act – activators of human kallikrein-7 zymogen | P49862 | AID 652039 | activation, % at 7 µM | purified proKLK7, EDANS-DABCYL substrate fluorescence; 100% is mature enzyme control, 0% vehicle | actives 0.9% (n = 370,000);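 active = activation above the mean of all tested compounds plus 3 SD, computed per campaign excluding outliers beyond control limits, cut at about 13% in these data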
PLCg1 inh – blocks human PLC-gamma1 enzyme activity | purified PLC-gamma1, fluorogenic substrate, fluorescence | actives 0.84% (n = 370,000) | P19174 | inhibition, % at 12.2 µM | AID 720700
Target sequence (P19174 whole entry, looked up): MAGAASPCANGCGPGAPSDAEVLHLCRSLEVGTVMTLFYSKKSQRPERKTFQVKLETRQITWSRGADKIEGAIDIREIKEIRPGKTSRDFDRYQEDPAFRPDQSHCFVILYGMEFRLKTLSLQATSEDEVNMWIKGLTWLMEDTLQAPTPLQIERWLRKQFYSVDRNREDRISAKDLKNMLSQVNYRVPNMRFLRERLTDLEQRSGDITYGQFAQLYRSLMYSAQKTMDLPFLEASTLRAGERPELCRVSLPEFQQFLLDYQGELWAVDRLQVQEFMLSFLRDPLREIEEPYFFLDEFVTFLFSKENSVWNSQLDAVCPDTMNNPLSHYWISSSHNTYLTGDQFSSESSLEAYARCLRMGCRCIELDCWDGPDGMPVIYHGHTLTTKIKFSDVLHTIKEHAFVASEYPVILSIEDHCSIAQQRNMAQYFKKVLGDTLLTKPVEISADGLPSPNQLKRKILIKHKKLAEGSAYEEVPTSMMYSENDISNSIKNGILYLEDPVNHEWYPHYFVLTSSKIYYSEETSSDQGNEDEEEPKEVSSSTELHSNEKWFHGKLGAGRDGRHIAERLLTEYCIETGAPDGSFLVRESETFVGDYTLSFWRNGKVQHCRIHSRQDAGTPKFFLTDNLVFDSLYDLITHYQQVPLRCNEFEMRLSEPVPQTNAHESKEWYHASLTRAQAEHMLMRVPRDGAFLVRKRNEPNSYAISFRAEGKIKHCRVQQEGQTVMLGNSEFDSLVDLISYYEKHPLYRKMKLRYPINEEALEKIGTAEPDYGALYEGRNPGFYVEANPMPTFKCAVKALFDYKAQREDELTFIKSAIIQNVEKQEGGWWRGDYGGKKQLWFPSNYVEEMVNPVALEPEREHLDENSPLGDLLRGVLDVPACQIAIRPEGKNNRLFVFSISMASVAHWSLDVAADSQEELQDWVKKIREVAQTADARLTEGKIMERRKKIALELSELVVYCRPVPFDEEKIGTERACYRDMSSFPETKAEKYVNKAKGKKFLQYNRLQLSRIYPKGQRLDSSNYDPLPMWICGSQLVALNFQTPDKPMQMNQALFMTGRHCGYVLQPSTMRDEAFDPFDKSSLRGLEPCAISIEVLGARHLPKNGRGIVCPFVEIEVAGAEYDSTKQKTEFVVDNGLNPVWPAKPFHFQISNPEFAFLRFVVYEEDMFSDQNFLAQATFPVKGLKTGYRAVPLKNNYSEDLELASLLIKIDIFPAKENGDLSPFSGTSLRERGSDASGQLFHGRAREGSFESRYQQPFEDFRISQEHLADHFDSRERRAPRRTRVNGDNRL
proKLK7 act conf – confirmation of human kallikrein-7 zymogen activators | shares compounds with KLK7 zymogen act | purified proKLK7, EDANS-DABCYL substrate fluorescence; scaled: vehicle 0, mature enzyme 100 | activation, % at 7 µM | actives 68% (n = 3,200) | AID 686949;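 active = activation, as change over the incubation, above the mean of all tested compounds plus 3 SD, cut at about 13% in these data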
EDANS-DABCYL int – counter-screen for kallikrein-7 activators: EDANS-DABCYL optical interference; EDANS-DABCYL substrate fluorescence interference, no enzyme, 4 h; solvent 0%, active enzyme control 100%; activation, % at 7 µM; shares compounds with KLK7 zymogen act; actives 80% (n = 3,200); AID 686952;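 active = activation above the all-compound mean plus 3 SD, ignoring values outside control-based bounds, cut at about 4.8% in these data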;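 note: value is the 4 h activation minus the activation read at time zero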
K7 EDANS ctr – counter-screen for kallikrein-7 activators: EDANS-DABCYL interference, dose response | shares compounds with KLK7 zymogen act | EDANS-DABCYL peptide fluorescence interference, no enzyme | EC50, µM | actives 20% (n = 250) | AID 720493;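 active = compounds that raise the fluorescence signal in this interference counterscreen, with EC50 at or below 10 µM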;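 note: intact quenched peptide substrate alone read at 355 nm excitation and 520 nm emission; signal is fluorescence gain from T0 to T4 after four hours at room temperature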
ADAM10 confirm – confirmation of inhibitors of human ADAM10. shares compounds with ADAM10 inh. ADAM10 QFRET peptide cleavage, EDANS fluorescence. inhibition, % at 6.95 µM. actives 1% (n = 2,100);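 active = inhibition above about 20% chosen separately for each screening run, limit read from the data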;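 note: 0% = DMSO wells and 100% = marimastat wells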
ADAM17 counter – ADAM17 inhibition, counter-screen for ADAM10 exosite hits. shares compounds with ADAM10 inh. ADAM17 QFRET peptide cleavage, EDANS fluorescence. inhibition, % at 6.95 µM. actives 0.5% (n = 2,100). AID 743214;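 active = mean triplicate inhibition above the solvent-only control wells' mean plus 3 SD, cut at about 12% in these data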;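 note: 0% = DMSO wells and 100% = marimastat wells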
ADAM10 ctr – ADAM10 inhibition, counter-screen for ADAM17 exosite hits; shares compounds with ADAM17 inh; recombinant ADAM10, EDANS/DABCYL FRET peptide cleavage, 3 h; inhibition, % at 6.95 µM; actives 47% (n = 2,900); AID 743256;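 active = mean inhibition over the triplicate runs exceeds the activity threshold set in the earlier primary screen, cut at about 20% in these data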;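 note: 0% = DMSO wells and 100% = marimastat wells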
ADAM17 confirm – confirmation of inhibitors of human ADAM17; shares compounds with ADAM17 inh; recombinant ADAM17, EDANS/DABCYL QFRET peptide cleavage; inhibition, % at 6.95 µM; actives 65% (n = 2,900); AID 743257;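 active = mean inhibition across replicates above the hit cutoff set in the primary screen, cut at about 8.5% in these data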;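 note: 0% = DMSO wells and 100% = marimastat wells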
PLCgamma1 ctr – inhibits human PLC-gamma1 in PLC-beta3 counter-screen; shares compounds with PLCg1 inh; purified PLC-gamma1, fluorogenic substrate, fluorescence; inhibition, % at 12.3 µM; actives 3.1% (n = 3,300); AID 743258
PLCbeta3 conf – confirmation of human PLC-beta3 inhibitors; shares compounds with PLCg1 inh; purified PLC-beta3, fluorogenic substrate fluorescence; inhibition, % at 12.3 µM; actives 1% (n = 3,300); AID 743261; in the data active = inhibition above about 11%
An asterisk follows results filed as active; i = inactive; nt = no result given; ! = not active in a repeat. Hits are enriched below; roughly 2.9% of the tested compounds scored in any of these assays. Cut-off read from the data, not from the text of the source, unless noted: active = inhibition above about 9.5%; inactive = the rest.

SMILES	PLCb3 inh	ADAM10 inh	ADAM17 inh	KLK7 zymogen act	PLCg1 inh	ADAM10 confirm	ADAM17 counter	others
COC(=O)C[C@@H]1CC[C@@H]2[C@H](COc3ccc(NC(=O)c4ccc(F)c(F)c4)cc3C(=O)N2C)O1	1	-4	1	1	3	nt	nt
CCc1ccccc1NCC(=O)Nc1ccc(Cl)c(C(F)(F)F)c1	8	35*	17*	0	12*	6	3	ADAM10 ctr=40*;ADAM17 confirm=19*;PLCgamma1 ctr=-1;PLCbeta3 conf=1
Cc1ccnc(NS(=O)(=O)c2cccc3nsnc23)c1	2	20*	0	0	9.9*	2	1	PLCgamma1 ctr=-6;PLCbeta3 conf=-2
Nc1cc(OC(=O)c2c(F)cccc2Cl)nn1S(=O)(=O)c1ccccc1	1	28*	12*	0	7	7	2	ADAM10 ctr=18;ADAM17 confirm=11*
COc1ccc(CN(CCC(c2ccc(F)cc2)C2CCOC(C)(C)C2)C(=O)c2ccco2)cc1 (stereo not drawn)	4	22*	14*	1	9	5	2	ADAM10 ctr=25*;ADAM17 confirm=15*
CCOC(=O)Cn1cc(CN2CCS(=O)(=O)N(Cc3ccc(F)cc3)C(C(=O)OC)C2)nn1 (stereo not drawn)	1	0	2	0	5	nt	nt
Oc1ccc(C[C@H]2CN([C@@H](Cc3cccc(O)c3)CN3CCC[C@@H]3CN3C(=S)NC[C@@H]3Cc3ccccc3)C(=S)N2CC2CCCCC2)cc1	4	31*	14*	-1	10*	9	3	ADAM10 ctr=49*;ADAM17 confirm=23*;PLCgamma1 ctr=7;PLCbeta3 conf=5
COc1ccc([N+](=O)[O-])cc1NS(=O)(=O)c1ccccc1	4	0	-3	0	1	nt	nt
COC(=O)C1CN(C2CCCC2)CCS(=O)(=O)N1Cc1ccccc1 (stereo not drawn)	2	-12	-4	0	-1	nt	nt
CCc1ccccc1NC(=O)CSc1nc2n[nH]c(C)c2c(=N)n1-c1ccc(OC)cc1	-8	16	12*	31*	-13	nt	nt	proKLK7 act conf=20*;EDANS-DABCYL int=16*;K7 EDANS ctr=3.3*;ADAM10 ctr=-2;ADAM17 confirm=9.0*
CCOC(=O)c1cc(S(=O)(=O)NCC2CCN(Cc3cccc(C)c3)CC2)cn1C	-1	-4	0	0	0	nt	nt
CCOc1ccc(/C=C(\C)C(=O)c2c(C)cc(C)[nH]c2=O)cc1	5	20*	7	28*	12*	-2	-1	proKLK7 act conf=0;EDANS-DABCYL int=0;PLCgamma1 ctr=1;PLCbeta3 conf=-8
CC(C)CC(=O)Nc1ccc2nn(-c3ccccc3)nc2c1	-141	i	-294	3	-134	nt	nt
O=C(c1ccc(Cl)c(Cl)c1)N1CCC(=O)N(C(COCc2ccc(Cl)cc2)Cc2ccccc2)CC1 (stereo not drawn)	5	20*	9.5*	-1	12*	10	3	ADAM10 ctr=34*;ADAM17 confirm=16*
COc1ccc(CCNC(=O)CSc2nc(N)c(C#N)c(-c3cccs3)c2C#N)cc1OC	-3	8	8.9*	22*	-1	nt	nt	proKLK7 act conf=35*;EDANS-DABCYL int=41*;ADAM10 ctr=15;ADAM17 confirm=8
C[C@H](NC(=O)c1nc[nH]c1C(=O)NCC(=O)OCc1ccccc1)C(=O)OC(C)(C)C	5	7	2	0	-1	nt	nt
O=C(c1cccs1)N1CCc2c([nH]c3ccccc23)C1c1ccc(Cl)cc1 (stereo not drawn)	8	31*	19*	0	7	14	4	ADAM10 ctr=15;ADAM17 confirm=11*
CCc1cc2c(=O)c(-c3nc4ccccc4n3C)coc2c(CN2CCOCC2)c1O	-68	-45	-12	2	-65	nt	nt
Nc1cc(Nc2ccccc2)c2nonc2c1[N+](=O)[O-]	2	5	6	13*	11*	nt	nt	proKLK7 act conf=-1;EDANS-DABCYL int=0;PLCgamma1 ctr=2;PLCbeta3 conf=1
CCCC(=O)N1CCC1(C)C(=O)Nc1ccc(C)cc1 (stereo not drawn)	5	-2	2	0	2	nt	nt
CSc1cccc(NC(=O)/C=C/c2ccc(Cl)cc2)c1	-10	22*	14*	1	-7	13	3	ADAM10 ctr=45*;ADAM17 confirm=16*
COc1ccc(S(=O)(=O)N2CCOC2CNC(=O)C(=O)NCc2ccccn2)cc1OC (stereo not drawn)	7	13	5	0	3	nt	nt
CCCCN(C)C(=O)c1oc(=O)c2ccccc2c1-c1ccc(C)cc1	1	-11	0	0	0	nt	nt
CCc1nc2ccc(C(=O)Nc3cccc(OC)c3)cn2c1N(CC)CCN(C)C	-1	-14	-6	1	-2	nt	nt
O=C(/C=C/c1cccc([N+](=O)[O-])c1)Nn1c(-c2ccccc2F)nc2ccccc2c1=O	10	24*	7	1	12*	-2	0	PLCgamma1 ctr=-2;PLCbeta3 conf=0
SMILES	PLCb3 inh	ADAM10 inh	ADAM17 inh	KLK7 zymogen act	PLCg1 inh	ADAM10 confirm	ADAM17 counter	others
Cc1cc2c(c(=O)o1)[C@@]1(C(=O)N(C)c3ccc([N+](=O)[O-])cc31)C1=C(CCCC1=O)O2	10	4	8.7*	0	9.5*	nt	nt	ADAM10 ctr=0;ADAM17 confirm=4;PLCgamma1 ctr=-2;PLCbeta3 conf=1
CCOCCOC(=O)c1[nH]c2c(c1C)C(=O)CC(c1ccc(N(C)C)cc1)C2 (stereo not drawn)	0	-3	2	0	0	nt	nt
CNC(=S)NNC(=O)c1sc2cc(C(F)(F)F)cnc2c1-c1ccccn1	-59	-192	-61	8	-52	nt	nt
CCCCC[C@@H](C)N1C[C@H](COCc2ccccc2)Oc2cc(N3CC[C@@H](O)C3)ccc2S1(=O)=O	2	22*	9.9*	1	3	10	4	ADAM10 ctr=40*;ADAM17 confirm=24*
O=C(NC1CCCCN(Cc2cccc(Cl)c2)C1=O)c1ccc2ccccc2c1 (stereo not drawn)	3	14	7	2	1	nt	nt
COc1ccc(-n2c(=S)[nH]c3cc(C(=O)NCc4ccccc4)ccc3c2=O)c(OC)c1	4	24*	9.0*	1	4	1	1	ADAM10 ctr=12;ADAM17 confirm=10*
